Screens as filed in PubChem.
This is a sample that favours compounds with a hit; in the whole collection about 15% have one here.
TDP1 cell CPT: DT40-hTDP1 cell growth loss with CPT | chicken DT40 Tdp1-/-;hTDP1 cells + 20 nM CPT, ATP luminescence, 48 h | Potency, µM (highest dose often 46.2 µM), actives largely listed as inhibitors | hit rate 12% among 420,000 | AID 686979; also: nearly all actives have a fitted effect of over 55% in size
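Chicken DT40 Tdp1-/- cells stably complemented with human TDP1 were seeded at 400 cells/well in medium containing 20 nM camptothecin, exposed to pin-transferred compounds, and grown at 37 °C for at least 48 hr. Viability was read as ATP luminescence.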
TDP1 cell noCPT: qHTS for Inhibitors of human tyrosyl-DNA phosphodiesterase 1 (TDP1): qHTS in cells in absence of CPT. DT40 Tdp1-/- hTDP1 cells, no CPT, ATP luminescence, 48 h. Potency, µM (doses to about 46.2 µM), actives largely listed as inhibitors. hit rate 15% among 420,000. AID 686978, 2013; also: nearly all actives have a fitted effect of over 55% in size
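Luminescent ATP content (CellTiter-Glo) served as the growth readout. Knockout chicken DT40 cells expressing human TDP1 were exposed to compounds without camptothecin for a minimum 48 hr at 37 °C.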
12-LOX inh: inhibitors of human 12S-lipoxygenase ALOX12; AID 1671190; Potency, µM (series often up to 108 µM), most hits filed as inhibitors; P18054; hit rate 1.1% among 580,000; purified 12hLO, xylenol orange hydroperoxide absorbance
Target sequence (P18054 whole entry, looked up): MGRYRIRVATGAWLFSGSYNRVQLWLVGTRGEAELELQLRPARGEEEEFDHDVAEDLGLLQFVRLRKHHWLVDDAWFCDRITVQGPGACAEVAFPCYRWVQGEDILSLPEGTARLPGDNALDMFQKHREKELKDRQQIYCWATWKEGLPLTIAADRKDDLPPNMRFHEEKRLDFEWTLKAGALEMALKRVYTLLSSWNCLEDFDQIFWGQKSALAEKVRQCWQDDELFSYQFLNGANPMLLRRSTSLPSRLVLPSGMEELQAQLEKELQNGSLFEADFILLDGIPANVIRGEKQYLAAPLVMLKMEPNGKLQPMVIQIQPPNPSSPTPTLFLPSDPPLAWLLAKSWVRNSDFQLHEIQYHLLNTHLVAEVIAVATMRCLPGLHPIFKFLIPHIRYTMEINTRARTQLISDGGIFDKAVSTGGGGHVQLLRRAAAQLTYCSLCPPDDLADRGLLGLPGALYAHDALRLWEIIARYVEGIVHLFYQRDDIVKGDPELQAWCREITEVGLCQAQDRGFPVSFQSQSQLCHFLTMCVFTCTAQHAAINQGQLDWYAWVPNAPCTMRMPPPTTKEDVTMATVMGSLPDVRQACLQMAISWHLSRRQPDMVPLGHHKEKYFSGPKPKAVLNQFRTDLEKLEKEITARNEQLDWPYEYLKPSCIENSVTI
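Purified human 12hLO at 150 nM in 25 mM Hepes, 0.01% Triton X-100, pH 7.0, preincubated 15 min at room temperature with compound. Reaction started with 40 uM arachidonic acid, 30 min at room temperature. Hydroperoxide measured by Fe-xylenol orange, 573/405 nm absorbance ratio.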
RORgamma inh: ROR gamma (mouse) transcription inhibition; hit rate 5.4% among 310,000; P51450; Drosophila S2 Gal4-RORgamma UAS-luciferase reporter, 20 h; Potency, µM (highest dose often 53.6 µM), most hits filed as inhibitors; also: nearly all actives have a fitted effect of over 60% in size
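Stable Schneider cell line, Gal4 DNA-binding domain fused to ROR gamma, UAS-luciferase. Cmpd 1 hr RT → CuSO4 700 uM final → 20 hr RT → luciferase reagent 10 min → luminescence.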
ELG1 DNA repair: blocks ELG1-dependent DNA repair in HEK293T cells | HEK293T ELG1-luciferase reporter, luminescence, 16 h; DNA damage induced by 5-fluorouridine | Potency, µM (highest dose often 46.1 µM), usual class: inhibitors | hit rate 2.3% among 330,000; also: nearly all actives have a fitted effect of over 55% in size
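DMSO vehicle served as the neutral condition. Each well held 2,000 cells given 5-fluorouridine plus compound; after 16 hr at 37 °C/5% CO2, ONE-Glo was added and luciferase measured 30 min later.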
Gal4-VP16 FLuc: inhibits Gal4-VP16 luciferase reporter, ROR gamma counter-screen | Drosophila S2 Gal4-VP16 UAS-luciferase, luminescence, 20 h | Potency, µM (highest dose often 53.6 µM), hits mostly inhibitors | hit rate 3.5% among 310,000;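 also: Gal4-VP16 expression switched on by copper sulfate through the metallothionein promoter; nearly all actives have a fitted effect of over 50% in size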
Each line names hits and unclear results; the compound was inactive in the other large screens. Calls follow the shape of the dose curve; as a rule, active = well fitted curve in the direction sought with a large enough effect; inconclusive = small, poorly fitted or top-dose-only effect, or another doubt; inactive = no such curve, though single readings can be large; an effect the other way counts as inactive or inconclusive.

Cc1ccc(-c2nc3ccccc3[nH]2)cc1NC(=O)/C=C/c1ccco1	TDP1 cell CPT inconclusive, TDP1 cell noCPT 16µM, ELG1 DNA repair inconclusive
Cc1cc(C)cc(-n2c(C)cc(/C=N/NC(=O)CSc3ncccn3)c2C)c1	TDP1 cell CPT 25.9µM, TDP1 cell noCPT inconclusive, RORgamma inh inconclusive
COc1ccccc1N1C(=O)C=C(Sc2nc(C)cc(C)n2)C1=O	TDP1 cell CPT 1.2µM, TDP1 cell noCPT 2.3µM, 12-LOX inh 10µM, RORgamma inh inconclusive, Gal4-VP16 FLuc inconclusive
O=C(c1ccncc1)N(Cc1ccco1)Cc1cc2ccccc2[nH]c1=O	12-LOX inh inconclusive, RORgamma inh inconclusive
CS(=O)(=O)c1ccc(C(=O)OCC(=O)Nc2ccc(OC(F)(F)F)cc2)cc1[N+](=O)[O-]	TDP1 cell CPT 8.91µM, TDP1 cell noCPT 10µM (no result: 12-LOX inh, RORgamma inh, ELG1 DNA repair, Gal4-VP16 FLuc)
Clc1ccccc1-c1csc(-c2ccccc2)n1	none (no result: TDP1 cell CPT, TDP1 cell noCPT, RORgamma inh, ELG1 DNA repair, Gal4-VP16 FLuc)
COc1ccc(-c2nc3cnc(N(C)C)nc3n(-c3ccccc3)c2=O)cc1	none (no result: ELG1 DNA repair)
CCOc1ccc(-c2c(C#N)c(N)nc3sc(C(=O)c4ccccc4)c(N)c23)cc1	TDP1 cell CPT inconclusive
COc1ccc(C2=C(C)C(N3CCN(c4ccc(OC)cc4)CC3)=NS2(=O)=O)cc1	none (no result: RORgamma inh, ELG1 DNA repair, Gal4-VP16 FLuc)
CCN(CC)S(=O)(=O)c1ccc(=O)n(CC(=O)c2c[nH]c3ccccc23)c1	none (no result: TDP1 cell CPT, TDP1 cell noCPT, RORgamma inh, ELG1 DNA repair, Gal4-VP16 FLuc)
COc1ccc(NC(=O)CN(C)S(=O)(=O)c2ccc3nc(C)sc3c2)cc1Cl	TDP1 cell CPT 23µM, TDP1 cell noCPT 8.2µM (no result: RORgamma inh, ELG1 DNA repair, Gal4-VP16 FLuc)
COc1ccc(S(=O)(=O)Nc2ccc3c(c2)OCO3)cc1OC	RORgamma inh inconclusive
CC(=O)c1cn(-c2ccc(Cl)cc2)c(=O)n(Cc2ccc(F)cc2)c1=O	TDP1 cell CPT inconclusive, TDP1 cell noCPT 9.2µM
O=C(Cn1ncc2c3ccccc3n(Cc3ccc(F)cc3)c2c1=O)NC1CCCCCC1	TDP1 cell CPT inconclusive, TDP1 cell noCPT inconclusive (no result: RORgamma inh, ELG1 DNA repair, Gal4-VP16 FLuc)
O=c1[nH]c(=S)ccn1C1OC(CO)C(O)C1O (centres undefined)	TDP1 cell CPT inconclusive, TDP1 cell noCPT inconclusive (no result: RORgamma inh, ELG1 DNA repair, Gal4-VP16 FLuc)
COc1ccc(NC(=O)NCCN2CCN(c3cccc(Cl)c3)CC2)cc1	TDP1 cell noCPT inconclusive
COc1ccccc1N1CCN(C(=O)CSc2nc3ccccc3nc2Cc2ccc(C)cc2)CC1	TDP1 cell CPT 16µM, TDP1 cell noCPT inconclusive (no result: RORgamma inh, ELG1 DNA repair, Gal4-VP16 FLuc)
O=C(CSc1ncccc1-c1nc2ccccc2[nH]1)NC1CC1	12-LOX inh inconclusive
Cc1cnc(C2CCN(C(=O)OC(C)(C)C)CC2)[nH]1	none (no result: TDP1 cell CPT, TDP1 cell noCPT, RORgamma inh, ELG1 DNA repair, Gal4-VP16 FLuc)
COc1ccc(C(c2nnnn2C2CCCCC2)N2CCN(C/C=C/c3ccccc3)CC2)cc1 (centres undefined)	TDP1 cell CPT 16.4µM, TDP1 cell noCPT inconclusive, 12-LOX inh inconclusive (no result: RORgamma inh, ELG1 DNA repair, Gal4-VP16 FLuc)
COc1ccc(NS(=O)(=O)c2ccc3c(c2)Cc2ccccc2-3)cn1	TDP1 cell CPT inconclusive, TDP1 cell noCPT inconclusive, ELG1 DNA repair inconclusive, Gal4-VP16 FLuc inconclusive
Cc1ccc(NS(=O)(=O)c2ccc(-n3cccn3)cc2)c(Cl)c1	TDP1 cell CPT inconclusive, TDP1 cell noCPT inconclusive (no result: RORgamma inh, ELG1 DNA repair, Gal4-VP16 FLuc)
O=c1oc2ccccc2c(NC2CCCC2)c1NS(=O)(=O)c1ccc(F)c(F)c1	none (no result: TDP1 cell CPT, TDP1 cell noCPT, RORgamma inh, ELG1 DNA repair, Gal4-VP16 FLuc)
S=C(NCCc1ccc(Cl)cc1)NCc1ccco1	12-LOX inh inconclusive, RORgamma inh 11µM
S=C(NC1CCCCC1)N1CCCCC1	none
COc1ccc(CNc2ncnc3ccc(-c4ccc(N(C)C)cc4)cc23)c(OC)c1	TDP1 cell CPT 23.1µM, TDP1 cell noCPT inconclusive, RORgamma inh inconclusive (no result: ELG1 DNA repair)
CCn1c(=O)cc(SCC(=O)Nc2cc(OC)c(OC)c(OC)c2)c2ccccc21	TDP1 cell CPT 23µM, TDP1 cell noCPT inconclusive
CCCc1nc2cc(C)c(Br)c(C)n2c1Cc1ccccc1OC	TDP1 cell CPT 26µM, TDP1 cell noCPT 15µM, 12-LOX inh inconclusive (no result: RORgamma inh, ELG1 DNA repair, Gal4-VP16 FLuc)
Cc1ccc(C)c(/C=N/NC(=S)NCCc2ccccc2)c1	TDP1 cell CPT inconclusive, TDP1 cell noCPT inconclusive, 12-LOX inh inconclusive, RORgamma inh 7.08µM, Gal4-VP16 FLuc 7.94µM
Cc1cc(C)nc(N2CCN(C(=O)c3ccc(S(=O)(=O)N4CCCCCC4)cc3)CC2)n1	TDP1 cell CPT 26µM, TDP1 cell noCPT 16µM, ELG1 DNA repair inconclusive
Cc1ccc2oc(C(=O)N3CCN(c4cccc(Cl)c4)CC3)cc(=O)c2c1	none (no result: TDP1 cell CPT, TDP1 cell noCPT, RORgamma inh, ELG1 DNA repair, Gal4-VP16 FLuc)
CCn1c(=O)cc(OCC(=O)Nc2cc(OC)c(OC)c(OC)c2)c2ccccc21	TDP1 cell CPT 15µM, TDP1 cell noCPT inconclusive (no result: RORgamma inh, ELG1 DNA repair, Gal4-VP16 FLuc)
O=C(Nc1cccc(-c2nnnn2C2CC2)c1)NC1CCCCCC1	none (no result: TDP1 cell CPT, TDP1 cell noCPT, RORgamma inh, ELG1 DNA repair, Gal4-VP16 FLuc)
CCOc1ccc(NC(=O)CSc2ncc3c(n2)-c2ccc(Cl)cc2N(Cc2ccccc2)S3(=O)=O)cc1	none (no result: RORgamma inh, ELG1 DNA repair, Gal4-VP16 FLuc)
COc1ccccc1Cc1c(-c2ccccc2)nc2cc(C)c(Br)c(C)n12	TDP1 cell CPT inconclusive, TDP1 cell noCPT inconclusive (no result: RORgamma inh, ELG1 DNA repair, Gal4-VP16 FLuc)
